Experimental data taken from PubChem BioAssay (NCI).
The panel holds about 83,000 compounds, 20% with a hit somewhere; the sample as a whole holds those more often.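 Single-dose data. Exposure time 48 hours. Values below 10 considered active.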 Activity calls are given as the source filed them.

How the values were obtained:
Test in all cases: NCI-60 one-dose screen, 48 h (100 = growth as untreated, 0 = no growth, -100 = all killed)
Conditions in all cases: 10 µM unless noted
HCT-15 colon = test system: HCT-15 colon
HT29 colon = test system: HT29 colon
SNB-75 CNS = test system: SNB-75 CNS
U251 CNS = test system: U251 CNS
PC-3 prostate = test system: PC-3 prostate
SK-MEL-5 melanoma = test system: SK-MEL-5 melanoma
LOX IMVI melanoma = test system: LOX IMVI melanoma
SK-MEL-28 melanoma = test system: SK-MEL-28 melanoma
SK-MEL-2 melanoma = test system: SK-MEL-2 melanoma
EKVX NSCLC = test system: EKVX NSCLC
SN12C renal = test system: SN12C renal
UO-31 renal = test system: UO-31 renal
TK-10 renal = test system: TK-10 renal
ACHN renal = test system: ACHN renal
A498 renal = test system: A498 renal
CCRF-CEM leukemia = test system: CCRF-CEM leukemia
MOLT-4 leukemia = test system: MOLT-4 leukemia
SNB-19 CNS = test system: SNB-19 CNS
UACC-62 melanoma = test system: UACC-62 melanoma
CAKI-1 renal = test system: CAKI-1 renal

Measured: growth

COc1ccc(C(=O)C[n+]2cccc3c4ccccc4ccc32)cc1
inactive: HCT-15 colon 87.5% | HT29 colon 20.4% | SNB-75 CNS 82.1% | U251 CNS 28.2% | PC-3 prostate 27.5% | LOX IMVI melanoma 46.1% | SK-MEL-28 melanoma 67% | SK-MEL-2 melanoma 56.3% | EKVX NSCLC 43.2% | SN12C renal 17.4% | UO-31 renal 56.5% | TK-10 renal 73.6% | ACHN renal 79% | A498 renal 102% | CCRF-CEM leukemia 52.5% | MOLT-4 leukemia 32%
active: SK-MEL-5 melanoma -31.4%

O=C(CSc1nc2sc3c(c2c(=O)n1-c1ccc(Cl)cc1)CCCC3)NNC(=O)c1ccc(F)cc1
inactive: HCT-15 colon 91.8% | HT29 colon 107% | SNB-75 CNS 76% | SNB-19 CNS 32% | PC-3 prostate 81.9% | SK-MEL-5 melanoma 66.9% | UACC-62 melanoma 41.1% | LOX IMVI melanoma 64.2% | SK-MEL-28 melanoma 87% | EKVX NSCLC 63.3% | SN12C renal 40.1% | UO-31 renal 56% | TK-10 renal 163% | ACHN renal 85.6% | A498 renal 121% | CCRF-CEM leukemia 73.6% | MOLT-4 leukemia 81.3%

Cc1cc(C2(c3cc(C)c(OCC(O)CNc4c(C)n(C)n(-c5ccccc5)c4=O)cc3C(C)C)OC(=O)c3ccccc32)c(C(C)C)cc1OCC(O)CNc1c(C)n(C)n(-c2ccccc2)c1=O (configuration not stated)
active: SK-MEL-5 melanoma -25.3%
inactive: HCT-15 colon 19.7% | HT29 colon 13.4% | SNB-75 CNS 46.6% | U251 CNS 22.5% | PC-3 prostate 12.9% | UACC-62 melanoma 24.4% | LOX IMVI melanoma 18.3% | SK-MEL-28 melanoma 33.8% | EKVX NSCLC 16.3% | SN12C renal 26.6% | UO-31 renal 19.1% | TK-10 renal 24.8% | ACHN renal 17.1% | CAKI-1 renal 21.9% | A498 renal 55.4% | CCRF-CEM leukemia 12.3% | MOLT-4 leukemia 13.1%

Cn1cc(-c2cc(N)n3nc(-c4c[nH]c5ccc(F)cc45)cc3n2)c2cc(Br)cnc21
inactive: HT29 colon 25.8% | SNB-75 CNS 134% | U251 CNS 22.4% | PC-3 prostate 53.8% | SK-MEL-5 melanoma 78.8% | UACC-62 melanoma 73.7% | SK-MEL-28 melanoma 80% | SK-MEL-2 melanoma 87.3% | EKVX NSCLC 65.5% | SN12C renal 69.3% | UO-31 renal 47.3% | TK-10 renal 90.9% | ACHN renal 39.5% | CAKI-1 renal 46% | A498 renal 109%
active: HCT-15 colon -11.7% | CCRF-CEM leukemia -42.9% | MOLT-4 leukemia -10.4%

COc1cc(CNC(=O)C[C@H](C)CCC=C(C)C)ccc1OCc1cn(-c2ccccc2F)nn1
inactive: HCT-15 colon 82.8% | HT29 colon 97.4% | SNB-75 CNS 10.6% | SNB-19 CNS 55.7% | PC-3 prostate 87.9% | SK-MEL-5 melanoma 70.8% | UACC-62 melanoma 69.5% | LOX IMVI melanoma 76.7% | SK-MEL-28 melanoma 94.9% | EKVX NSCLC 78.3% | SN12C renal 76.1% | UO-31 renal 71.9% | TK-10 renal 95.8% | ACHN renal 65.3% | A498 renal 103% | CCRF-CEM leukemia 97.3% | MOLT-4 leukemia 74.8%

CN1CCc2c(sc3ncnc(N/N=C/c4cccc(Cl)c4Cl)c23)C1
inactive: PC-3 prostate 96% | SK-MEL-5 melanoma 80.7% | UACC-62 melanoma 92.5% | SK-MEL-28 melanoma 103% | SK-MEL-2 melanoma 104% | EKVX NSCLC 67.4% | SN12C renal 10.3% | UO-31 renal 42.6% | TK-10 renal 72.7% | CAKI-1 renal 79.4% | A498 renal 114%
active: HCT-15 colon -14.5% | HT29 colon -12.7% | SNB-19 CNS 4.21% | U251 CNS -96.3% | LOX IMVI melanoma -82.5% | ACHN renal -39.1% | CCRF-CEM leukemia 4.9% | MOLT-4 leukemia 6.34%

CCCCCCCCc1ccc(C(=O)Nc2cccc(O)c2)cc1
inactive: HCT-15 colon 47.4% | HT29 colon 78.7% | SNB-19 CNS 83% | U251 CNS 77.5% | PC-3 prostate 52.4% | SK-MEL-5 melanoma 46.6% | UACC-62 melanoma 69.4% | LOX IMVI melanoma 64.7% | SK-MEL-28 melanoma 83.4% | SK-MEL-2 melanoma 83.8% | EKVX NSCLC 66.4% | SN12C renal 65.4% | UO-31 renal 34.4% | TK-10 renal 106% | ACHN renal 57.3% | CAKI-1 renal 77.8% | A498 renal 115% | MOLT-4 leukemia 35.5%
active: CCRF-CEM leukemia 0.746%

C=CCSc1nnc(-c2c(C)nc3sccn23)o1
inactive: HCT-15 colon 92.7% | HT29 colon 96.1% | SNB-75 CNS 69.1% | U251 CNS 88% | PC-3 prostate 88.9% | SK-MEL-5 melanoma 95.5% | UACC-62 melanoma 74.4% | LOX IMVI melanoma 95.5% | SK-MEL-28 melanoma 96.7% | SK-MEL-2 melanoma 104% | EKVX NSCLC 76.4% | SN12C renal 96.8% | UO-31 renal 71.8% | TK-10 renal 124% | ACHN renal 88.5% | CAKI-1 renal 77.9% | A498 renal 96.9% | CCRF-CEM leukemia 90.3% | MOLT-4 leukemia 116%

O=C(NNC(=S)NC(=O)c1ccccc1)c1ccc(OCc2nc3ccc(Cl)cc3[nH]2)cc1
active: HCT-15 colon -75.1% | HT29 colon -6.38% | U251 CNS -71.4% | PC-3 prostate 2.48% | SK-MEL-5 melanoma -73.4% | UACC-62 melanoma -88.4% | SK-MEL-2 melanoma -47.3% | EKVX NSCLC -53% | SN12C renal -80.2% | UO-31 renal -76.1% | ACHN renal -43% | CAKI-1 renal -1.67% | A498 renal -55% | CCRF-CEM leukemia 2.87% | MOLT-4 leukemia 2.46%
inactive: TK-10 renal 11.2%

O=C1Nc2cc(-c3ccc(NS(=O)(=O)c4ccc(F)c(Cl)c4)cc3)ccc2/C1=C/c1ccc[nH]1
inactive: HCT-15 colon 14% | SNB-19 CNS 46.6% | PC-3 prostate 30.2% | SK-MEL-5 melanoma 58.8% | UACC-62 melanoma 32.9% | SK-MEL-28 melanoma 41.4% | SK-MEL-2 melanoma 55.8% | SN12C renal 55.3% | UO-31 renal 35.6% | TK-10 renal 54.5% | A498 renal 52.1% | CCRF-CEM leukemia 39.7% | MOLT-4 leukemia 11.7%
active: HT29 colon -18.4% | U251 CNS 2.34% | LOX IMVI melanoma 0.97% | EKVX NSCLC 1.79% | ACHN renal 6.04%

COc1ccc(NC(=O)Cn2c(/C=C/c3cccc(OC)c3)nc3ccccc3c2=O)cc1
active: U251 CNS -26.5% | SN12C renal -24% | UO-31 renal -74.3% | TK-10 renal -42.9% | ACHN renal -61.4%
inactive: HCT-15 colon 70.9% | HT29 colon 51.8% | SNB-19 CNS 56.4% | PC-3 prostate 73.9% | SK-MEL-5 melanoma 92.7% | UACC-62 melanoma 57.8% | LOX IMVI melanoma 22.4% | SK-MEL-2 melanoma 87.9% | EKVX NSCLC 79.6% | CAKI-1 renal 50.9% | CCRF-CEM leukemia 89.4% | MOLT-4 leukemia 97.4%

Cc1ccc(C(=O)Nc2cc(-c3ccncc3)cc(C(F)(F)F)c2)cc1C#Cc1cnc2cccnn12
inactive: HCT-15 colon 40.5% | HT29 colon 26.9% | SNB-19 CNS 92.9% | U251 CNS 66.5% | PC-3 prostate 75.1% | SK-MEL-5 melanoma 34.4% | UACC-62 melanoma 14.4% | LOX IMVI melanoma 11.1% | SK-MEL-2 melanoma 37.9% | EKVX NSCLC 64.3% | SN12C renal 34.8% | UO-31 renal 31.4% | TK-10 renal 63.7% | ACHN renal 46.6% | CCRF-CEM leukemia 30% | MOLT-4 leukemia 31.3%

CCCCCCCCc1ccc(C(=O)Nc2ccc(C)c(OP(=O)(O)O)c2)cc1
inactive: HCT-15 colon 95.5% | HT29 colon 106% | SNB-19 CNS 91% | U251 CNS 92% | PC-3 prostate 91.3% | SK-MEL-5 melanoma 103% | UACC-62 melanoma 90.6% | LOX IMVI melanoma 92.9% | SK-MEL-2 melanoma 109% | EKVX NSCLC 101% | SN12C renal 95.1% | UO-31 renal 62.4% | TK-10 renal 107% | ACHN renal 103% | CAKI-1 renal 102% | A498 renal 107% | CCRF-CEM leukemia 42.9% | MOLT-4 leukemia 78.3%

Cn1cc(-c2cc(N)n3nc(-c4c[nH]c5ccccc45)cc3n2)c2cc(Cl)ccc21
active: HCT-15 colon -77.3% | HT29 colon -51.4% | SNB-19 CNS -91.1% | U251 CNS -94.7% | PC-3 prostate -27.2% | SK-MEL-5 melanoma -97.6% | UACC-62 melanoma -76.9% | SK-MEL-28 melanoma -90.2% | SK-MEL-2 melanoma -64.6% | EKVX NSCLC -77% | SN12C renal -81.2% | UO-31 renal -80.1% | TK-10 renal -90.2% | ACHN renal -75.6% | CAKI-1 renal -63.6% | A498 renal -59.1% | CCRF-CEM leukemia -16.2% | MOLT-4 leukemia 6.43%

O=C(CSc1nc2ccccc2c(=O)[nH]1)Nc1ccccc1C(=O)O
inactive: HCT-15 colon 86.6% | HT29 colon 124% | SNB-19 CNS 95.7% | U251 CNS 101% | PC-3 prostate 110% | SK-MEL-5 melanoma 94.9% | UACC-62 melanoma 84.8% | LOX IMVI melanoma 84.8% | SK-MEL-28 melanoma 93.7% | SK-MEL-2 melanoma 116% | EKVX NSCLC 92.3% | SN12C renal 98.9% | UO-31 renal 71.8% | TK-10 renal 116% | ACHN renal 89.3% | CAKI-1 renal 89.9% | A498 renal 216% | CCRF-CEM leukemia 90.5% | MOLT-4 leukemia 97%

Cc1ccc(C(=O)Nc2ccc(-n3ccnc3)c(C(F)(F)F)c2)cc1C#Cc1cnc2cccnn12
active: PC-3 prostate -16.3% | SK-MEL-5 melanoma -55% | LOX IMVI melanoma 3.66% | SK-MEL-28 melanoma -10.8% | SK-MEL-2 melanoma -23.6% | UO-31 renal 5.87% | CAKI-1 renal -4.4% | A498 renal -6.46% | MOLT-4 leukemia -32.5%
inactive: HCT-15 colon 20.7% | HT29 colon 17.8% | SNB-19 CNS 36.4% | U251 CNS 33.6% | EKVX NSCLC 27.5% | SN12C renal 14.4% | TK-10 renal 23% | ACHN renal 12.3% | CCRF-CEM leukemia 22.9%

Cc1ccc(C(C)C)cc1Oc1cccc(-c2c(-c3ccc(C(F)(F)F)cc3)ncn2C2CCNCC2)n1
active: HCT-15 colon -94.1% | HT29 colon -92.1% | SNB-19 CNS -97.2% | PC-3 prostate -92% | SK-MEL-5 melanoma -98.6% | UACC-62 melanoma -94.1% | LOX IMVI melanoma -75.8% | SK-MEL-28 melanoma -80.5% | SK-MEL-2 melanoma -93.1% | EKVX NSCLC -91% | SN12C renal -92.1% | UO-31 renal -97.4% | TK-10 renal -94.9% | ACHN renal -100% | CAKI-1 renal -98.1% | A498 renal -86.2% | CCRF-CEM leukemia -73.8% | MOLT-4 leukemia -80.3%
